Screening data (PubChem BioAssay)
Only some compounds are listed: those with a hit (about 3.1% of all), similar ones and a draw of the others.
MEKK2 mut-MEK5 – signal of MEK5 binding to mutant human MEKK2 PB1 domain. bead flow cytometry, Alexa488-MEK5 binding to MEKK2 mutant. percent response, % at 10 µM. actives 0.35% (n = 290,000); in the data active = percent response above about 24%, passing the limit was not always enough
PREPL inhibitor – inhibits the human prolyl oligopeptidase-like enzyme | AID 2751 | recombinant PREPL, fluorescence polarization activity-based probe | actives 0.68% (n = 320,000) | inhibition, % at 5.96 µM | Q4J6C6; in the data active = inhibition above about 43%;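 also: 0% = enzyme with DMSO and 100% = wells lacking enzyme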
UBC13 polyUb – inhibitors of human UBC13 polyubiquitin chain formation. TR-FRET. inhibition, % at 20 µM. actives 0.47% (n = 330,000). AID 485273; in the data active = inhibition above about 45%, passing the limit was not always enough
Target sequence (P61088 whole entry, looked up): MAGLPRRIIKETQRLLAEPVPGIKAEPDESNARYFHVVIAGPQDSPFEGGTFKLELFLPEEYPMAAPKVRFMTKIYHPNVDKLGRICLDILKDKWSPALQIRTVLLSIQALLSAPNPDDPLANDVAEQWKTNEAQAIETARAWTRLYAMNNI
MEKK3 PB1 HTS – raises or lowers MEK5 binding to the human MEKK3 PB1 domain | bead-based flow cytometry, Alexa488-MEK5 binding to MEKK3; actives lie on both sides; 0 = blocked by unlabeled MEK5, 100 = vehicle | binding response (% of control), % at 10 µM | actives 1.4% (n = 290,000);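 active = binding response more than 3 SD above or below the average of its plate-row segment, actives on both sides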;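 also: Alexa488 bead fluorescence after subtracting the streptavidin-only scavenger bead signal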
ATG4B inh – inhibitors of human ATG4B cysteine protease; ATG4B cleavage of LC3-PLA2, NBD-HPC fluorescence, 1 h; AID 504462; actives 0.51% (n = 340,000); inhibition, % at 8.33 µM; Q9Y4P1; in the data active = inhibition above about 40%
Target sequence (Q9Y4P1 whole entry, looked up): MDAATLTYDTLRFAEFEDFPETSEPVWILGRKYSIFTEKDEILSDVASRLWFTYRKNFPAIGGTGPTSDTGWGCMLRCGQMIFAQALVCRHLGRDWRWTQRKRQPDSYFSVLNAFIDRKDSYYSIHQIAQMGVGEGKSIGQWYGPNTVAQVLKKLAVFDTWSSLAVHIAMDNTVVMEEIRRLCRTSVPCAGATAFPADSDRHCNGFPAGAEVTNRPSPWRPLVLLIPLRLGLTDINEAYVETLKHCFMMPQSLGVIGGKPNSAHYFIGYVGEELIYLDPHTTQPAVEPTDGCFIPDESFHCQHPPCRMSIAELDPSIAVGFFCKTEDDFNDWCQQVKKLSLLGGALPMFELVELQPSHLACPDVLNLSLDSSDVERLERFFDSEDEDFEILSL
MEKK2 WT-MEK5 – raises or lowers MEK5 binding to wildtype human MEKK2 PB1 domain | Q9Y2U5 | bead flow cytometry, Alexa488-MEK5 binding to MEKK2 WT; actives lie on both sides | binding response (% of control), % at 10 µM | actives 1.1% (n = 290,000) | AID 1531; in the data active = binding response below about 67% or above about 130%
MEKK2wt confirm – raises or lowers MEK5 binding to wildtype human MEKK2, retest. shares compounds with MEKK3 PB1 HTS. bead flow cytometry, Alexa488-MEK5 binding to MEKK2 WT; actives lie on both sides. binding response (% of control), % at 10 µM. actives 2.4% (n = 5,900). AID 1892; in the data active = binding response below about 16% or above about 210%; inactive = in between
MEKK2mut confirm – signal of MEK5 binding to mutant human MEKK2, retest; shares compounds with MEKK3 PB1 HTS; bead flow cytometry, Alexa488-MEK5 binding to MEKK2 mutant; percent response, % at 10 µM; actives 2% (n = 5,900); in the data active = percent response mostly above about 71%, no sharp cut-off; inactive = mostly below about 38%;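 also: higher means compound restores mutant binding toward wildtype level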
MEKK3-MEK5 inh – MEKK3-MEK5 PB1 inhibition, single concentration confirmation; AID 1894; shares compounds with MEKK3 PB1 HTS; binding response (% of control), % at 10 µM; bead flow cytometry, Alexa488-MEK5 binding to MEKK3; stronger effect = lower value; actives 1.8% (n = 5,900);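 active = binding response below 72% of control, or above a set upper limit, though filed actives all read lower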;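 also: 100% = DMSO only wells and 0% = binding blocked by excess unlabeled MEK5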
The depositor's hits bear a star; . = no result given; [ ] = dose if it differs, or a comment.

SMILES	MEKK2 mut-MEK5	PREPL inhibitor	UBC13 polyUb	MEKK3 PB1 HTS	ATG4B inh	MEKK2 WT-MEK5	MEKK2wt confirm	MEKK2mut confirm	MEKK3-MEK5 inh
COc1ccc(C)cc1NC(=O)COC(C)=O	-5	9	-7	74*[inhibitor]	7	79	101	0	103
O=C(CCCN=C1NS(=O)(=O)c2ccccc21)OCC(=O)c1ccc(F)cc1	.	-11	-5	.	-1	.	.	.	.
O=c1cc(N2CCC3(CC2)OCCO3)[nH]c(=O)n1-c1ccc(Br)cc1	2	.	.	51*[inhibitor]	-10	102	97	-2	102
COC(=O)/C=C/CC(C)OS(N)(=O)=O (stereo not given)	7	4	-4	98	-3	152*	96	-7	90
CC(=O)c1cccc(NS(=O)(=O)c2ccc(N/C=C\C(=O)c3ccc(C)cc3)cc2)c1	-5	-15	-3	102	-16	99	.	.	.
CCOc1cccc(CNCc2ccc(C(=O)O)cc2)c1	-17	3	-1	50*[inhibitor]	-4	58	101	-6	101
CCOc1ccc(N=C(/C(C(=O)C(=O)N2CCOCC2)=C(/O)c2ccccc2)c2ccccc2)cc1	-37	-5	-12	49*[inhibitor]	-4	78	91	-9	98
O=c1c2ccccc2nnn1-c1ccccc1	.	.	.	.	9	.	.	.	.
O=C(CCCOc1ccccc1)NNC(=O)c1ccncc1	.	0	8	.	3	.	.	.	.
Cc1ccc(CNCc2cc(Cl)ccc2O)cc1	.	2	23	.	-9	.	.	.	.
CCCCN1C(=N)N([C@@H](C)CN2CCC[C@H]2CN2C(N)=NC[C@H]2C(C)C)C[C@H]1[C@H](C)CC	.	40	4	.	.	.	.	.	.
Cc1ccc(NS(=O)(=O)N(C)C)cc1	-4	-5	5	71*[inhibitor]	-3	81	99	-4	102
CCOC(=O)N1CCN(c2c(N3CCN(c4ccccc4F)CC3)c(=O)c2=O)CC1	-5	1	16	72*[inhibitor]	-3	82	75	-23	70*
CCCC[n+]1ccn(-c2nc3c([N+](=O)[O-])cccc3n2C)c1	3	.	-7	103	-3	100	.	.	.
COc1ccc(OC)c(CC(NC(C)=O)C(=O)NC2CCN(S(=O)(=O)c3ccc(NC(C)=O)cc3)CC2)c1 (stereo not given)	11	8	3	106	-10	110	.	.	.
CCC(C)NCCCOc1c(C)cc(C)cc1Br (stereo not given)	1	-28	13	147*	13	111	109	4	103
Cc1csc2c(=O)sc(NC(=O)c3ccc(F)cc3)nc12	4	22	6	107	5	105	.	.	.
CCOc1ccc(/C=C/C(=O)NCc2ccccc2)cc1	0	-6	2	137*	6	108	109	11	109
COc1ccccc1C(=O)Nc1ccc2c(c1)nc1n2CCN(Cc2ccccc2)C1	-8	-2	9	76	6	85	.	.	.
Cc1cccc2c(=O)c(C(=O)NCCCN3CCOCC3)c[nH]c12	8	1	1	71*[inhibitor]	-6	85	104	3	104
CN(C)c1ccc(NC(=O)CN2CCC(O)(c3ccccc3)CC2)cc1	-35	9	-18	1.0*[inhibitor]	-6	.	33	-25	69*
Cc1cc(C(=O)C(=O)NC(C)C)c(C)n1-c1ccc([N+](=O)[O-])cc1	-3	8	3	80*[inhibitor]	1	89	99	-2	100
O=C(CSc1nccn1-c1ccccc1)NO	51*	1	19	33*[inhibitor]	-4	70	105	1	98
O=C1CC(=C2c3ccccc3-c3ccccc32)C(=O)N1CCCCN1CCN(c2ccccc2)CC1	12	0	-9	103	-5	155*	147	28	102
CCCn1c(SCC(=O)N2c3ccccc3Sc3ccccc32)nc2ccccc21	0	-14	5	150*	-10	107	97	-5	104
SMILES	MEKK2 mut-MEK5	PREPL inhibitor	UBC13 polyUb	MEKK3 PB1 HTS	ATG4B inh	MEKK2 WT-MEK5	MEKK2wt confirm	MEKK2mut confirm	MEKK3-MEK5 inh
COc1ccc(C(=O)OCC(=O)NC2CCCC2)cc1OC	1	7	2	105	4	100	.	.	.
COc1cc(NC(=O)c2cccc(Cl)c2)ccc1NC(=O)c1cccs1	0	10	10	133*	-17	116	102	-30	94
CCCCOc1ccc(Nc2cc(Cl)ccc2C(=O)O)cn1	1	-20	-18	91	22	96	.	.	.
Cc1ccc2cc(CN(CCN3CCOCC3)Cc3nnnn3Cc3ccco3)c(=O)[nH]c2c1C	-69	.	.	2.0*[inhibitor]	1	2.0*[inhibitor]	106	5	103
CC(CN1CCCCC1)C(=O)NNC(=O)C12CC3CC(CC(C3)C1)C2 (stereo not given)	-2	9	-7	107	-16	101	.	.	.
O=C(C[n+]1cc(Br)cc2ccccc21)c1ccccc1	-8	13	-6	93	8	66*[inhibitor]	48	-32	70*
CCOC(=O)c1c(C)n(C)c2cc(-c3ccc(C)cc3)c(O)cc12	0	11	-9	131*	-15	105	103	1	103
COc1cc2c3nnc(-c4ccc(F)cc4)c-3cn(Cc3cccc(F)c3)c2cc1OC	-3	-7	20	39*[inhibitor]	-16	53	88	-8	73
COc1ccccc1NC(=O)Nc1nc(CC(=O)Nc2ccc(F)cc2)cs1	.	4	14	.	-15	.	.	.	.
COc1cc(O)c(C(CCN2CCCCC2)c2ccc(N(C)C)cc2)c(OC)c1 (stereo not given)	3	22	17	106	7	109	.	.	.
CN(C(=O)c1ccc(NC(=O)C2CCCN(C(=O)OC(C)(C)C)C2)cc1)C1CCC1 (stereo not given)	.	9	8	.	-15	.	.	.	.
